Among the data in PubChem BioAssay are composite z-score, z-score and composite Z-score values, retold here.

The subject of experiment [1] is Human papillomavirus type 1a protein E7 (residues 44-93). In words: small molecules binding HPV E7 44-93 – biochemical, small-molecule microarray, residues 44-93, 635 nm fluorescence, primary screen (AID 1108).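 Further: E7 fragment applied at 1 µg/mL in TBST for 1 h at 4 C; score combines spot fluorescence with its signal to noise ratio.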 To be noted: fluorescence 635 nm, higher = more signal.
Experiment [2] can be described thus: hepatitis C replication reporter changes, two-sided – Huh7 cells, luciferase reporter, HCV replication inhibitor project, primary screen (AID 1109).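 Further: huh7 hepatoma cells harbouring a luciferase neomycin HCV replicon reporter; luciferase luminescence as measure of HCV replicon replication; test concentration not given here.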 As to conditions: Huh7 HCV replicon luciferase reporter, 48 h; higher = more signal. (In general: Reporter assays use an easily measured gene product as a stand-in for the process of interest.)
Experiment [3] addresses Left-right determination factor 2 (Homo sapiens) (UniProt O00292). In words: small molecules binding LEFTY2 protein – biochemical, small-molecule microarray, 635 nm fluorescence scan, primary screen (AID 1110). As to conditions: higher = more signal.
The target in experiment [4] is Calmodulin-1 (Homo sapiens) (UniProt P0DP23). The experiment in a line: small molecules binding calmodulin-1 with EGTA – biochemical, small-molecule microarray, Cy5-labelled CALM1, profiling panel (AID 1111).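 Further: labelled calmodulin applied in Tris saline Tween buffer holding calcium plus EGTA and DTT.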 As to conditions: Cy5-CALM1 binding fluorescence, higher = more signal.
Experiment [5] shares this target. The experiment in a line: small molecules binding Ca-loaded calmodulin-1 – biochemical, small-molecule microarray, Cy5-labelled CALM1, plus calcium, artefact control for SMM control-protein annotation, profiling panel (AID 1112).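 Further: score merges spot fluorescence with signal to noise from triplicate slides.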 To be noted: Cy5-CALM1 binding fluorescence, higher = more signal.
Experiment [6] can be described thus: probe aWnt5a binding to arrayed compounds – biochemical, biotinylated probe, 635/667 nm fluorescence, primary screen (AID 1113).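 Further: score merges 667 nm fluorescence intensity with signal-to-noise per printed feature.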 To be noted: small-molecule microarray, higher = more signal.
A short description of experiment [7]: probe aShh binding to arrayed compounds – biochemical, biotinylated probe, 635/667 nm fluorescence, primary screen (AID 1114).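 Further: probe is biotin-labelled aShh protein from a stem cell growth factor screen; measures binding of labelled protein to compounds printed on the slide; score merges feature fluorescence at 667 nm with signal-to-noise.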 As to conditions: small-molecule microarray, higher = more signal.
A short description of experiment [8]: probe aNog binding to arrayed compounds – biochemical, biotinylated probe, 635/667 nm fluorescence, primary screen (AID 1115).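 Further: probe is biotinylated aNog protein used at 0.15 µg/mL for 1 h at 4 C; z-score combines 667 nm fluorescence of each spot with its signal to noise.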 As to conditions: small-molecule microarray, higher = more signal.
Experiment [9] deals with Torsin-1A-interacting protein 1 (Homo sapiens) (UniProt Q5JTV8). In words: compound microarray binding of lysate hLAP1 – cell lysate, small-molecule microarray, COS7 lysate, 635/667 nm fluorescence, primary screen (AID 1116). To be noted: 635 nm fluorescence, higher = more signal.
Chain of Torsin-1A-interacting protein 1 (Homo sapiens) (Q5JTV8 whole entry, looked up): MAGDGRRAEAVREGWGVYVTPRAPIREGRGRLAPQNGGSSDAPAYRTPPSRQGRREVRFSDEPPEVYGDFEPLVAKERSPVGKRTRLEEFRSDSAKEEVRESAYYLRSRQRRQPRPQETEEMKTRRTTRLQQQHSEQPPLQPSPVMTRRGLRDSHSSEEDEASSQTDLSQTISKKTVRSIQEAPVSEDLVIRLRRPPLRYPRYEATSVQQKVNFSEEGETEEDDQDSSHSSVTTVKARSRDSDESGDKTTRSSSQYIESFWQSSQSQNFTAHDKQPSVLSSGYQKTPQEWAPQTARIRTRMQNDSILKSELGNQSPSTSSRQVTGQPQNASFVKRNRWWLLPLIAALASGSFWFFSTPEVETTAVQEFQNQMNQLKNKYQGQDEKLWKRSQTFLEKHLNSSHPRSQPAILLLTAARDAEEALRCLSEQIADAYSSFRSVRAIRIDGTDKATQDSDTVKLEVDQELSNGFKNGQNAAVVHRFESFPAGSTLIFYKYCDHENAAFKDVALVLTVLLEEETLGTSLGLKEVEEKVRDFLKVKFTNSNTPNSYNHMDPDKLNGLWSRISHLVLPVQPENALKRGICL
The target in experiment [10] is Alpha-bungarotoxin (Bungarus multicinctus) (UniProt P60615). The experiment in a line: compounds binding labelled alpha-BTX control protein – biochemical, small-molecule microarray, Alexa647 label, 635/667 nm fluorescence, artefact control for SMM control protein annotation, profiling panel (AID 1117). To be noted: alpha-BTX-A647 binding fluorescence, higher = more signal.
Chain of Alpha-bungarotoxin (Bungarus multicinctus) (P60615 whole entry, looked up): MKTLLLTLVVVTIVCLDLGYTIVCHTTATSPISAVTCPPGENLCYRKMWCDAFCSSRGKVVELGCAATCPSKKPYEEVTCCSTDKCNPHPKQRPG

For experiment [11], the target named is Albumin (Bos taurus) (UniProt P02769). The experiment in a line: compounds binding labelled BSA control protein – biochemical, small-molecule microarray, Alexa647 label, 635/667 nm fluorescence, artefact control for SMM control protein annotation, profiling panel (AID 1118).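 Further: score merges 667 nm emission intensity and signal-to-noise per printed compound spot.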 As to conditions: BSA-A647 binding, fluorescence 635 nm, higher = more signal.
Chain of Albumin (Bos taurus) (P02769 whole entry, looked up): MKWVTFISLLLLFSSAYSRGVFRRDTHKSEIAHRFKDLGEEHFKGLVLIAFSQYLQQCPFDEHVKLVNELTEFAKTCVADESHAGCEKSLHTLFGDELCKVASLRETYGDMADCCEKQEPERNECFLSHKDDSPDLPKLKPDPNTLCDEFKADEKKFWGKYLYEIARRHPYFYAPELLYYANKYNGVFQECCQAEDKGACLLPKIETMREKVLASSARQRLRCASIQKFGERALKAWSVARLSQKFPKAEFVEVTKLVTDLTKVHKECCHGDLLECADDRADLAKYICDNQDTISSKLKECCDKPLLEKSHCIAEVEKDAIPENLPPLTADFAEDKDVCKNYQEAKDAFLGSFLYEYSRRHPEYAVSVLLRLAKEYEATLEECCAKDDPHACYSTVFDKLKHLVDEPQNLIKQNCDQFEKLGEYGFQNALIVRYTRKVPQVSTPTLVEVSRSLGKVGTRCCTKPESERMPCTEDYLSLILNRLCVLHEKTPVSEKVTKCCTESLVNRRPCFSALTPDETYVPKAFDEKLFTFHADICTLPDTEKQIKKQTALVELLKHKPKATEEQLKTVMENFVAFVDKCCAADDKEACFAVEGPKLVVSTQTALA
A short description of experiment [12]: probe aXIP binding to arrayed compounds – biochemical, NeuroSMM set, 635/667 nm fluorescence, primary screen (AID 1119).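 Further: probe is the protein aXip251-270 applied at 1 µg/mL to compound-printed slides; binding of probe to printed compounds measured as 667 nm fluorescence plus signal to noise.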 To be noted: small-molecule microarray, higher = more signal, called active from +8 up or from −8 down.
Experiment [13] is described as follows: probe aNOTCH3 binding on compound microarray – biochemical, small-molecule microarray, 635/667 nm fluorescence, primary screen (AID 1120).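 Further: probe is a biotin-tagged antibody raised against NOTCH3 rather than NOTCH3 protein; score merges spot fluorescence near 667 nm with spot signal to noise.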 As to conditions: higher = more signal.
The nature of experiment [14]: probe aNOTCH2 binding on compound microarray – biochemical, small-molecule microarray, 635/667 nm fluorescence, primary screen (AID 1121).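 Further: score merges feature fluorescence read at 667 nm with its signal to noise.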 As to conditions: higher = more signal.
In experiment [15] the target is Carbonic anhydrase 2 (Homo sapiens) (UniProt P00918). The experiment in a line: compounds binding carbonic anhydrase 2 – biochemical, small-molecule microarray, Alexa647-labelled CAII, profiling panel (AID 1122). To be noted: CAII-A647 binding fluorescence, higher = more signal.
The nature of experiment [16]: COS7 lysate on small-molecule microarray, probe aHis, 635 nm (AID 1123).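 Further: z-score combines 667nm fluorescence intensity with signal-to-noise per printed compound spot.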 To be noted: COS7 cell lysate, fluorescence, higher = more signal.
The nature of experiment [17]: probe aLAP1 signal on lysate-treated microarray – cell lysate, small-molecule microarray, COS7 lysate, primary screen (AID 1124).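 Further: lysate comes from COS7 cells expressing LAP1 and is applied at 0.3 µg/mL; score merges spot fluorescence near 667 nm with signal-to-noise over triplicate slides.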 To be noted: probe aLAP1, fluorescence, higher = more signal.
Experiment [18] concerns Sam68 (KHDRBS1). In words: compounds binding KHDRBS1 protein – biochemical, small-molecule microarray, 635 nm fluorescence, primary screen (AID 1125).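 Further: score merges 667 nm channel intensity with signal to noise over triplicate slides.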 As to conditions: higher = more signal.
The test system of experiment [19] is Chordin-like protein 2 (CHRDL2). In words: compounds binding chordin-like 2 – biochemical, small-molecule microarray, 635 nm fluorescence, primary screen (AID 1126).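 Further: printed compound slides probed with Chrdl2 protein at 4 µg/mL for 1 h at 4 C; score merges 667 nm emission intensity with signal to noise over three replicate slides.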 As to conditions: fluorescence 635 nm, higher = more signal.
For experiment [20], the target named is Concanavalin-A (Canavalia ensiformis) (UniProt P02866). The experiment in a line: compounds binding concanavalin A lectin – biochemical, small-molecule microarray, Alexa647 label, 635 nm, artefact control for SMM control protein annotation, primary screen (AID 1127).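 Further: z combines 667 nm emission intensity with signal-to-noise across three replicate slides.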 To be noted: ConA-A647 binding fluorescence, higher = more signal.
Chain of Concanavalin-A (Canavalia ensiformis) (P02866 whole entry, looked up): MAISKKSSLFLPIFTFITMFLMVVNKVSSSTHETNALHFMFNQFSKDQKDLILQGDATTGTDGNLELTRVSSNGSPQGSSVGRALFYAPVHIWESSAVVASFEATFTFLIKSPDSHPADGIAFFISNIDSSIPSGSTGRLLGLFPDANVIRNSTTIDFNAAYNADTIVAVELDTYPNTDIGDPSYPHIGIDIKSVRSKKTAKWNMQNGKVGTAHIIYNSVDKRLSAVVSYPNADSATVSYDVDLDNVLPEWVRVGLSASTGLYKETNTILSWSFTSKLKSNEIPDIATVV

Molecules are shown by their SMILES. Several values for one entry are separate records, joined by “and”; a condition that tells them apart may be missing. Equal entries are not always repeated. Activity calls are given as the source filed them.

Chain of Left-right determination factor 2 (Homo sapiens) (O00292 whole entry, looked up): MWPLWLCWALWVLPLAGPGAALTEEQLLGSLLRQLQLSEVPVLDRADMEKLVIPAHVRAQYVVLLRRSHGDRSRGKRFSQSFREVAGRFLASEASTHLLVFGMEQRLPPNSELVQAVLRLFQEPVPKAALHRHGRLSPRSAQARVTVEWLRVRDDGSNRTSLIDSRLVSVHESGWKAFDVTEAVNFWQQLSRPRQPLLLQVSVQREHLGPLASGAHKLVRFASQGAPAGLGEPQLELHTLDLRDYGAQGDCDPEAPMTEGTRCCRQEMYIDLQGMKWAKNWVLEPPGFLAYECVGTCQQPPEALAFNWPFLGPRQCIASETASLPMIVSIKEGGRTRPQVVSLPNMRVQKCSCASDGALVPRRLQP

Regarding `C[C@@H]1CC[C@H]2C(=O)O[C@H](CN=[N+]=[N-])CN2[C@H]1c1ccc(Br)cc1`, the composite z-score in experiment [1] is -0.322 and -0.172; in experiment [3], 0.0584 and 0.213; in [4], -0.425 and -0.201; in [5] it was -0.306 and -0.544; in [6], -0.124; in experiment [7] it was -0.174 and -0.0769. The composite z-score in experiment [8] is 0.0078 and -0.196; in experiment [9], -0.21 and 0.116; in experiment [10], 0.089 and 0.397; in experiment [11] it was -0.507 and 0.491; in experiment [13], -0.125 and -0.197; in experiment [14], -0.245 and -0.0569. Moreover, the composite z-score in experiment [15] is -0.188 and -0.223; in experiment [16], -0.0295 and -0.382; in experiment [17], 0.268 and -0.329; in experiment [18], -0.167 and 0.113; in [19], 0.735 and 0.382; in experiment [20], -0.726 and 0.0516. In addition, the z-score in experiment [2] was -0.0944 and 0.335. Further, in [12], the composite Z-score is 0.142 (inactive) and 0.753 (inactive).
For `COC(=O)C1=C2N(Cc3ccccc3)C(C)=C(C(=O)OC)[C@@H](c3ccccc3)N2C(=O)[C@](O)(C(=O)OC)C1`, the composite z-score was -0.101 and 0.137 in experiment [1]; 0.198 and 0.531 in [3]; 0.225 and -0.29 in experiment [4]; -0.803 and -0.391 in experiment [5]; -0.169 and -0.237 in [6]; -0.214 and -0.0914 in [7]. Moreover, the composite z-score in experiment [8] is -0.18 and 0.162; in [9], -0.203 and 1.01; in [10] it was 0.661 and 0.171; in experiment [11], 0.514 and -0.0136; in experiment [13] it was 0.0349 and -0.063; in experiment [14], -0.171 and -0.0476. In addition, the composite z-score was 0.416 and -0.0902 in experiment [15]; 0.877 and -0.0061 in experiment [16]; -0.109 and 0.809 in experiment [17]; 0.776 and 0.133 in [18]; 0.392 and 0.77 in [19]; 0.712 and -0.0245 in experiment [20]. Also, the z-score in experiment [2] was 0.591 and 0.406. Also, the composite Z-score in [12] was 0.606 (inactive) and 0.656 (inactive).
On to `CC[C@@H]1C(Sc2ccccc2)C(C(=O)O)[C@H](c2ccc(C)cc2)N1S(=O)(=O)c1ccc(C)cc1` (stereo not given in full), for which the composite z-score in experiment [1] was 1.1 and 1.34; in [3], -0.311 and 0.047; in [4], 1.98 and 1.65; in experiment [5], 0.345 and 0.527; in [6], 0.138 and 0.155; in experiment [7], 0.108 and 0.116. The composite z-score is 0.942 and 0.002 in experiment [8]; 1.06 and 1.19 in experiment [9]; 0.836 and 1.14 in [10]; 0.978 and 0.899 in [11]; 0.411 and -0.022 in [13]; 0.0739 and -0.0635 in experiment [14]. Further, the composite z-score was 0.232 and 0.755 in experiment [15]; 0.893 and 2.52 in experiment [16]; 0.541 and 0.418 in experiment [17]; 1.33 and 1.3 in experiment [18]; -0.682 and -0.367 in experiment [19]; 1.22 and 1.09 in [20]. The z-score in experiment [2] was -0.17 and -0.556. For the same molecule, the composite Z-score in experiment [12] is 0.242 (inactive) and 1.85 (inactive).
As to `COc1ccc(-c2ccc3c(n2)CCCN3CC(O)CN2CCCc3nc(-c4ccc(Br)cc4)ccc32)cc1` (stereo not given), the composite z-score was 0.363 and -0.763 in experiment [1]; 0.61 and 0.922 in experiment [3]; 0.347 and 0.413 in experiment [4]; 0.116 and -0.108 in experiment [5]; 0.0994 and -0.006 in experiment [6]; 0.896 and 0.233 in experiment [7]. Besides, the composite z-score was 0.202 and 0.309 in experiment [8]; 0.498 and 0.282 in experiment [9]; 2.04 and 1.76 in experiment [10]; 0.479 and 0.259 in experiment [11]; 0.448 and 0.392 in [13]; -0.0125 and -0.0349 in [14]. Besides, the composite z-score in experiment [15] is 0.491 and 0.44; in [16], -0.0214 and 0.91; in [17], 0.984 and 0.29; in experiment [18] it was 0.764 and 0.301; in experiment [19], 0.708 and 0.919; in experiment [20] it was 0.677 and 0.632. In experiment [2], the z-score is -2.44 and -0.174. Further, the composite Z-score in experiment [12] was 1.48 (inactive) and 2.85 (inactive).
For `CCCNC(=O)OC[C@H]1O[C@H](CCON=C(C)CCC(=O)OC[C@H]2O[C@H](C#Cc3ccccc3)C=C[C@@H]2Oc2ccc(C)cc2)C=C[C@@H]1Oc1ccc(OC)cc1`, the composite z-score is -1.27 in [1]; 0.272 in experiment [3]; -0.309 in experiment [4]; -0.465 in experiment [5]; -0.258 in [6]; -0.174 in [7]. Further, the composite z-score in experiment [8] is -0.332; in experiment [9], -0.492; in experiment [10], 0.0642; in [11] it was -0.22; in experiment [13], -0.158; in experiment [14], -0.141. Further, the composite z-score in [15] was -0.29; in experiment [16], -0.324; in [17] it was -0.141; in [18] it was -1.22; in [19], -0.288; in experiment [20] it was 0.154. Besides, the z-score in experiment [2] was -0.564. Besides, the composite Z-score in [12] is 0.212 (inactive).
